# Pf growth 96h: P. falciparum growth inhibition at 96 hour, primary screen for plastid delayed-death inhibitors | P. falciparum luciferase reporter growth, 96 h | Potency, µM (top dose mostly 28.7 µM), without a hit: at the top dose activity change, negative = inhibition, actives largely listed as inhibitors | actives 6.9% (n = 320,000) | AID 504834; also: potency is read from the fitted curve at half-maximal effect
#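 Parasite growth measured via integrated firefly luciferase reporter in P. falciparum. Infected erythrocytes at 2% hematocrit, 0.05% parasitemia final were treated 96 hours at 37 C under 5% CO2, and luminescence was read.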
# Pf growth 48h: inhibits P. falciparum growth in the first generation, 48 h | AID 504832 | actives 5.9% (n = 310,000) | P. falciparum luciferase growth in erythrocytes, 48 h | Potency, µM (doses to about 28.7 µM), without a hit: top-dose activity change, negative = inhibition, hits mostly inhibitors; also: potency is read from the fitted curve at half-maximal effect
#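 Parasite viability was followed by luminescence of a genomically integrated firefly luciferase. Cultures held 0.1% parasitemia at 2% hematocrit (final), incubated under 5% CO2 at 37 C.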
# HCMV inh: inhibitors of human cytomegalovirus | HFF cells, HCMV-luciferase reporter, 72 h; stronger effect = lower value | activity change, negative = inhibition, % at 57.5 µM | actives 4.5% (n = 410,000); in the data active = activity change below about -60%; inconclusive = no clear call, values can overlap the other calls; inactive = above about -39%
#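 Inhibition of viral replication was scored as loss of reporter luminescence in HFFs infected with HCMV-luciferase (MOI 1 PFU/cell) for 72 h; compounds tested at 2 doses, normalized to buffer and Salinomycin controls.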
# FBPA Giardia inh: Giardia lamblia aldolase inhibition; A8B2U2; purified Giardia FBPA; Potency, µM (doses to about 59.6 µM), for the others: at the highest dose activity, negative = inhibition, most hits filed as inhibitors; actives 0.71% (n = 290,000); AID 2451; also: potency is read from the fitted curve at half-maximal effect; nearly all actives have a fitted effect of over 55% in size
# Target sequence (A8B2U2 whole entry, looked up): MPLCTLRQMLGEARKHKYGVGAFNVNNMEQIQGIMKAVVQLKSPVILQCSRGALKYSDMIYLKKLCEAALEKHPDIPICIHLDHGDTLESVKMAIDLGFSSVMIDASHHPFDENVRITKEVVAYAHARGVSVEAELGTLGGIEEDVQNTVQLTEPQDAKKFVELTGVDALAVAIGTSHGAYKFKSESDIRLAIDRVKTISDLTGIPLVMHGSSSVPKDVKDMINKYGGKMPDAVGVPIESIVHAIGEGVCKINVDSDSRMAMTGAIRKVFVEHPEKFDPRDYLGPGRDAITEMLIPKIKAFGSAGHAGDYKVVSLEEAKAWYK
#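 40 nM FBPA preincubated 10 min at RT with compound (up to 57.5 uM final), then substrate plus GAPDH/TPI/NAD/arsenate coupling and diaphorase/resazurin added. Fluorescence read after 20 min at RT, 525/598 nm.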
# Sm TGR inh: S. mansoni TGR enzyme inhibition | Q962Y6 | purified TGR, DTNB reduction, TNB absorbance 405 nm | Potency, µM (highest dose often 114 µM), for the others: at the highest dose activity change, negative = inhibition, hits mostly inhibitors | actives 3% (n = 360,000); also: potency is read from the fitted curve at half-maximal effect; nearly all actives have a fitted effect of over 60% in size
#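 Kinetic colorimetric format: TGR-catalysed, NADPH-driven DTNB reduction monitored via TNB absorbance. Enzyme dispensed at 20 nM; compound exposure 15 min at room temperature before reaction start.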
# * marks the source's active call; other numbers are inactive results; ? = inconclusive; nt = no result given; [ ] = remark or other dose. Only some compounds are listed: those with a hit (about 14% of all), similar ones and a draw of the others. Unless noted, calls follow the shape of the dose curve; as a rule, active = well fitted curve in the direction sought with a large enough effect; inconclusive = small, poorly fitted or top-dose-only effect, or another doubt; inactive = no such curve, though single readings can be large; an effect the other way counts as inactive or inconclusive. % is scaled to controls: 0 for no effect and ±100 for the full control effect.
SMILES,Pf growth 96h,Pf growth 48h,HCMV inh,FBPA Giardia inh,Sm TGR inh
COc1ccc(NC(=O)C2CCN(S(=O)(=O)c3cccc4nonc34)CC2)cc1,?,-14.2%,24.0,6.4%,-15.6%
COC(=O)c1ccc(CN2C(=O)C(C)N(C(=O)c3c(F)cccc3F)c3ccccc32)cc1 (stereo not given),?,?,-6.9,6.4%,-1.4%
N#Cc1ccccc1NC(=O)COc1ccc2c(c1)OCO2,8.28µM*,121.1%,22.4,4.1%,-6.0%
COC(=O)C1=C(c2cccc(OCc3ccccc3)c2)C[C@@H]2CC[C@H]1N2C(=O)NCCOc1ccccc1,?,9.28µM*,-20.3,nt,1.8%
COC(=O)[C@]1(Cc2ccccc2)N[C@H](c2ccc(-c3ccc(Cl)c(Cl)c3)cc2)[C@@H]2C(=O)N(C)C(=O)[C@@H]21,9.28µM*,5.86µM*,33.0,nt,?
CNC(=O)COc1coc(CN2CCN(c3cccc(Cl)c3)CC2)cc1=O,8.2%,-11.3%,-31.1,15.3%,-9.3%
C=CCc1cc(/C=N\NC(=O)CSc2nnc(CCCc3ccc(OC)c(C)c3)o2)cc(OC)c1O,2.94µM*,3.7µM*,-15.9,-0.3%,4.9%
COc1ccc(CCN2CCCC(CN(C)C(=O)c3ccoc3)C2)cc1 (stereo not given),0.0%,-0.5%,27.5,nt,7.8%
COc1ccc(Cl)cc1NC(=O)Cn1c(=O)n(-c2ccc(C)cc2)c(=O)c2ccc(C(=O)NCc3ccccc3Cl)cc21,nt,nt,-13.3,nt,-14.3%
c1ccc(C2Nc3ccccc3Oc3ccccc32)cc1 (stereo not given),5.22µM*,10.4µM*,-16.8,-3.5%,-2.2%
CCN(c1ccccc1)S(=O)(=O)c1ccc(OC)c(NC(=O)c2cc(Cl)ccn2)c1,6.57µM*,?,nt,nt,44.7µM*
CN(C)C(=O)c1ccc(-c2ccc3ncnc(N4CCOCC4)c3c2)cc1,nt,nt,nt,-1.9%,nt
Cc1ccc(CC2(C)C(=O)Nc3c(Cl)ccc(Cl)c32)cc1 (stereo not given),nt,nt,8.8,nt,nt
CCc1nc2sccc2c(=O)[nH]1,-45.9%[1.15 µM],8.8%,-13.1,-1.6%,9.6%
CC(=O)Nc1ccc(S(=O)(=O)NC2=C(N3CCN(C)CC3)C(=O)c3ccccc3C2=O)cc1,?,?,-32.6,0.708µM*,?
CC(=O)O[C@H]1C[C@@H](n2cnc3c(Cl)ncnc32)[C@@H]2OC(C)(C)O[C@@H]21,nt,nt,-2.2,nt,nt
CC(=O)Nc1ccc(NC(=O)C(C)OC(=O)c2ccc(S(=O)(=O)N3CCCCCC3)cc2)cc1 (stereo not given),nt,nt,-71.9*,nt,nt
O=C(CSCc1ccccc1)Nc1ccc(F)c(F)c1,-1.8%,56.7%,32.7,1.9%,-9.8%
O=C(NCc1ccccc1)c1cc(C2CCCCN2S(=O)(=O)c2cccs2)on1 (stereo not given),nt,nt,30.0,nt,nt
CC1CCC(=C(C#N)C(=O)Nc2cccc(Cl)c2)CC1 (stereo not given),14.7µM*,?,-23.0,nt,-15.2%
Cn1cc(S(=O)(=O)N2CCOCC2)cc1C(=O)NCCc1ccccc1,65.9%,-5.6%,nt,1.7%,89.1µM*
Cc1cccc(-c2nnc(-c3cccc(NC(=O)Cc4cccs4)c3)o2)c1,10.4µM*,?,2.1,-1.7%,4.7%
Nc1nc(N)c2c(ccc3c2ccn3Cc2cccc([N+](=O)[O-])c2)n1,nt,nt,-99.1*,nt,nt
O=C(C1=C[C@H](C2CCCCC2)C[C@H](OCc2ccc(CO)cc2)O1)N1CCN(Cc2ccccc2)CC1,11.7µM*,5.22µM*,-6.5,-20.7%,?
COc1ccc(NS(=O)(=O)c2cccc(C(=O)O)c2)cc1S(=O)(=O)N1CCCCC1,nt,nt,62.8,nt,nt
SMILES,Pf growth 96h,Pf growth 48h,HCMV inh,FBPA Giardia inh,Sm TGR inh
N#CC1=C2SCN(C3CCCCC3)CN2C(=O)CC1c1ccc(Br)cc1 (stereo not given),nt,nt,-7.0,nt,10µM*
COc1cccc(-c2ccc3c(N)c(C(=O)c4ccc(F)cc4)sc3n2)c1,nt,nt,-38.7,nt,7.5%
O=C(O)C1C2C=CC(O2)C1C(=O)Nc1ccc2c(c1)OCCO2 (stereo not given),134.1%,139.7%,nt,-18.8%,35.5µM*
CCCCn1c(SCC(=O)N2c3ccccc3CCc3ccccc32)nc2c1c(=O)n(C)c(=O)n2C,?,6.4%,4.9,-0.2%,-5.0%
CC(C)(C)NC(=O)NC(=O)COC(=O)CNS(=O)(=O)/C=C/c1ccccc1,15.2%,0.0%,-20.9,0.0%,-0.8%
COc1cc(C(CC(=O)N2CCCC2)c2c(OC)cc(OC)c3ccc(=O)oc23)cc(OC)c1OC (stereo not given),13.1µM*,13.1µM*,22.5,5.0%,-21.5%
COc1ccc(NC(=S)N2CCC(N(C)CC3CCCO3)CC2)cc1Cl (stereo not given),6.57µM*,35.8%,4.1,0.7%,-6.4%
CC(=O)c1cccc(NC(=O)c2ccccc2OCc2ccc(F)cc2)c1,-13.7%,3.5%,-34.6,6.9%,3.3%
Cc1cccc(C)c1NC(=O)c1cc(S(=O)(=O)N2CCc3ccccc3C2)ccc1F,nt,nt,-38.4,nt,-17.8%
CCOc1ccc(C(=O)COC(=O)C2COc3ccccc3O2)cc1 (stereo not given),12.6%,5.6%,82.2,nt,2.4%
Nc1nc2n(n1)C(c1cccc(Cl)c1)CC(c1ccc(F)cc1)N2 (stereo not given),?,nt,-3.1,5.6%,7.3%
O=C(Cc1ccsc1-c1ccccc1)NO,15.0%,13.1µM*,-32.2,-22.9%,3.9%
CCNc1nc(NC(C)C)nc(ON=C(C)C)n1,?,8.28µM*,nt,-1.0%,-1.9%
N#CC(C#N)=C1C=CC=CN1/C(=C\c1ccco1)C(=O)c1ccc(Br)cc1,?,?,-96.6*,-15.0%,2.24µM*
COc1c(O)cc2oc(-c3ccc(O)cc3)cc(=O)c2c1O,-6.5%,367.8%,187.9,-0.7%,-2.9%
C=CCCC(=O)N1C[C@H]2CON(C)[C@H]2C[C@H]1c1ccc(Br)cc1,nt,nt,-100.5*,nt,nt
CN(CC(=O)Nc1cccc(F)c1)CC(=O)NC(c1ccccc1)c1ccccc1,?,11.7µM*,8.9,nt,-10.6%
CC(=O)Nc1ccc(-c2ccnc3c2CC(C(=O)NCC2CC2)O3)cc1 (stereo not given),nt,nt,12.4,nt,nt
CCCC(=O)c1ccc(CP(=O)(OCC)OCC)o1,0.0%,-12.8%,37.0,2.0%,12.6µM*
N#CC(c1ccc(Cl)cc1)c1c(Cl)cc(-n2ncc(=O)[nH]c2=O)cc1Cl (stereo not given),-6.1%,?,nt,nt,nt
COc1ccc(N2CCN(C(=O)C(=O)c3cccc([N+](=O)[O-])c3)CC2)cc1,nt,nt,18.3,nt,nt
Cn1c(=O)c2sccc2n2c(CCC(=O)NCc3ccc(F)cc3)nnc12,nt,nt,5.6,nt,5.1%
CC(C)(C)c1ccc(NC(=O)COc2ccc(-n3ccnc3)cc2)cc1,nt,?,-85.6*,-2.9%,2.1%
COc1ccc(OC)c(C2C3=C(COC3=O)Nc3cc4c(cc32)OCO4)c1 (stereo not given),?,?,-84.2*,2.8%,-21.8%
Cn1c(=O)[nH]c(=O)c2c1nc(SCC(O)CCl)n2Cc1ccccc1 (stereo not given),?,-2.5%,53.6,11.8%,-16.2%
